Bioassay records as filed in PubChem BioAssay.
PAX8 reporter: inhibitors of PAX8 transcriptional activity in RMG-I cells; RMG-I TPO-luciferase reporter, SteadyGlo, 24 h; inhibition, % at 12.6 µM; 1.2% of 360,000 active; AID 652154;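 active means mean replicate inhibition at least 60% with every replicate also reaching 60%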;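 further: luciferase light reporting Pax8 driven TPO promoter activity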
PGC1a acetyl inh: PGC1a acetylation modulation, inhibitor mode. U2OS PGC1a acetylation, AlphaScreen anti-acetyl-lysine; with virally co-expressed GCN5 acetyltransferase. AID 651687. inhibition, % at 15.6 µM. 0.17% of 350,000 active;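 active means every replicate shows inhibition of at least 40%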
GSIS activator: primary screen for activators of insulin secretion dependent on glucose, INS-1E cells, GLuc reporter luminescence; INS-1E GLuc reporter insulin secretion, 2-3 h; activation, % at 16.6 µM; 0.61% of 370,000 active;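 active means lowest replicate activation of at least 40%, so every replicate reaches that level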
EWS-Fli block: blocks EWS/Fli oncoprotein-driven transcription; A673 NR0B1-luciferase reporter, viability-normalised; inhibition, % at 12.6 µM; 0.67% of 350,000 active; AID 651661;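 active means mean inhibition of at least 50% after viability correction, with every replicate also passing that limit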;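 further: firefly luciferase signal divided by Alamar Blue viability fluorescence both relative to DMSO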
HIV Env fusion: blocks HIV Env-driven cell-cell fusion | HeLa-JRFL Env/CEM21 cell fusion, luciferase | inhibition, % at 12.3 µM | 1.1% of 360,000 active | AID 651610;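 active means mean replicate inhibition score of at least 50 and every replicate individually at or above 50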
CFTR F508del cor: correctors of CFTR F508del function in bronchial epithelial cells. CFBE cells, YFP halide quenching; stimulated with forskolin plus potentiator P3; % fluorescence drop versus neutral controls. activity (quench increase), % at 7.58 µM. 0.36% of 350,000 active;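 active means mean added fluorescence quench of at least 8% versus neutral control, with both replicates also reaching 8%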;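 further: cells transiently co-express mutant CFTR-F508del with the halide-sensitive YFP; corrector assay measuring rescue of mutant channel to the surface after 24 h compound exposure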
Hits are given with their value; – = inactive; ? = inconclusive; · = not tested or not shown; ! = not confirmed by another sample; [ ] = remark or other dose. In the library only some 2.7% were active in any assay of this set; here they are far more common.

SMILES	PAX8 reporter	PGC1a acetyl inh	GSIS activator	EWS-Fli block	HIV Env fusion	CFTR F508del cor
COc1ccc(S(=O)(=O)Nc2cccc3c2O[C@@H](CN(C)Cc2ccc(-c4ccccc4)cc2)[C@@H](C)CN([C@H](C)CO)C3=O)cc1	–	–	–	–	–	–
N#Cc1cccc(-c2ccc3c(c2)[C@H]2[C@H](CCN2C(=O)c2ccncc2)[C@H](CO)N3)c1	–	–	–	–	·	–
COc1cccc(-c2ccc(C3[C@@H]4CN(C(=O)C5CC5)C[C@H]3N4)cc2)c1 (some centres not stated)	80!	–	–	–	·	–
CCc1cc2c(=O)c(-c3nc4ccccc4n3C)c(C(C)C)oc2c(CN2CCN(C)CC2)c1O	·	–	·	·	57	·
COC(=O)C1=C(C)N(Cc2ccc(C(F)(F)F)cc2)C(=NCc2ccccc2)NC1c1cccc(F)c1 (configuration not stated)	101.3	·	671.2	–	?	–
COc1ccc(Nc2oc(-c3ccc(Cl)cc3)nc2C#N)cc1	·	–	·	·	–	·
Cc1ccc(S(=O)(=O)Nc2ccc3c(c2)C(=O)N([C@@H](C)CO)C[C@H](C)[C@H](CN(C)Cc2ccc(C(F)(F)F)cc2)OCCCC[C@H](C)O3)cc1	108	–	–	–	–	–
C=CCN=c1scc(C)n1/N=C/c1ccc(O)c(O)c1	–	–	–	–	–	11
CC(C)(C)S(=O)(=O)/C(C#N)=N/Nc1ccc(Cl)cc1	–	–	–	–	58	–
Cc1noc(C)c1S(=O)(=O)N(C)C[C@H]1Oc2ccc(NC(=O)Nc3ccccc3)cc2CC(=O)N([C@H](C)CO)C[C@H]1C	–	?	–	–	69[16.7 µM]	–
O=C(NNC(=O)C12CC3CC(CC(C3)C1)C2)c1cccc([N+](=O)[O-])c1	–	–	–	–	–	–
C[C@@H]1CN([C@H](C)CO)C(=O)Cc2cc(NC(=O)NC3CCCCC3)ccc2O[C@@H]1CN(C)C(=O)NC1CCCCC1	·	–	–	–	–	–
CO[C@@H]1CN(C)C(=O)c2ccc(NS(=O)(=O)c3cccc(C)c3)cc2OC[C@@H](C)N(Cc2cc(F)ccc2F)C[C@H]1C	–	–	–	–	–	–
CC1CCN(Cc2c(C(=O)N/N=C/c3ccccc3O)nnn2-c2nonc2N)CC1	–	–	–	–	63	–
COC(=O)[C@H](Cc1ccccc1)N(Cc1ccccc1)S(=O)(=O)N(Cc1ccccc1)[C@@H](Cc1ccccc1)C(=O)OC	–	·	–	–	80	–
CCOC(=O)N1CCC(N2C(=O)c3ccccc3C2Nc2cc(OC)c(OC)c(OC)c2)CC1 (configuration not stated)	·	–	–	–	·	–
CCOC(=O)C1C(C(C)=O)=C(c2ccccc2)c2ccccc2N1S(=O)(=O)C(F)(F)F (configuration not stated)	–	–	–	–	–	–
CCC(=O)N(C)C[C@H]1Oc2ncc(-c3ccc(C)cc3)cc2C(=O)N([C@@H](C)CO)C[C@H]1C	·	–	–	–	–	–
CC(C)CC#Cc1ccc2c(c1)O[C@H](CN(C)Cc1ccccc1)[C@H](C)CN([C@H](C)CO)S2(=O)=O	·	–	–	–	–	–
O=C(Nc1ccccc1)C1=C[C@H](c2ccc(C(F)(F)F)cc2)C[C@H](OCCCCO)O1	87!	–	–	–	–	–
C[C@H]1CN([C@@H](C)CO)S(=O)(=O)c2ccc(-c3ccccc3F)cc2O[C@H]1CN(C)Cc1ccncc1	·	–	–	–	–	–
C[C@@H]1CN([C@@H](C)CO)C(=O)Cc2cc(NS(=O)(=O)c3ccc(F)cc3)ccc2O[C@H]1CN(C)S(=O)(=O)c1cccs1	–	–	–	–	–	–
Cc1cc(N2CCN(Cc3cn(C)nc3-c3cccc(Cl)c3)CC2)cc(C)n1	–	–	–	58	–	–
CN1CCC(NCCC(c2ccc(F)cc2)c2ccc(Cl)cc2)CC1 (configuration not stated)	?	·	–	55	–	–
C[C@H]1CN([C@@H](C)CO)C(=O)CCCn2nncc2CO[C@@H]1CN(C)Cc1ccccc1	–	–	–	–	–	–
SMILES	PAX8 reporter	PGC1a acetyl inh	GSIS activator	EWS-Fli block	HIV Env fusion	CFTR F508del cor
CCOC(=O)C(C)(C)NS(=O)(=O)c1ccc(Cl)c([N+](=O)[O-])c1	–	–	·	–	–	·
Cc1ccc(C(=O)c2cnc3ccccc3c2-c2ccccc2)cc1	·	–	·	·	83	·
COc1ccc2c3c([nH]c2c1)[C@H](CO)N(C(=O)Nc1ccc(F)cc1)CC31CN(S(=O)(=O)c2cn(C)cn2)C1	·	·	–	–	–	–
C[C@@H]1CN([C@H](C)CO)C(=O)c2cc(NC(=O)Nc3ccc(C(F)(F)F)cc3)ccc2O[C@@H](C)CCCCO[C@H]1CN(C)Cc1ccc(Cl)c(Cl)c1	91	–	–	–	–	–
C[C@@H]1CN([C@@H](C)CO)C(=O)c2cc(Br)cnc2O[C@H]1CN(C)CC1CCOCC1	–	–	–	–	–	–
COc1ccc(NC(=O)Nc2ccc3c(c2)C(=O)N([C@@H](C)CO)C[C@@H](C)[C@@H](CN(C)Cc2ccc(C(=O)O)cc2)OCCCC[C@@H](C)O3)cc1	–	–	–	–	–	–
CCOC(=O)c1[nH]c2cc(OC)c(OC)cc2c1NC(=O)c1ccc2c(c1)OCO2	·	–	69	·	–	·
CCNc1nn2ccccc2c1/C=C(\C#N)C(=O)OCC	–	–	66	–	–	–
C[C@@H](Oc1ccccc1)c1nnn(Cc2ccccc2)c1-c1c([C@@H](C)Oc2ccccc2)nnn1Cc1ccccc1	–	·	·	–	73	–
C[C@H](CO)N1C[C@H](C)[C@@H](CN(C)Cc2ccc(C(F)(F)F)cc2)OCCCC[C@H](C)Oc2ccc(NC(=O)Nc3ccccc3)cc2C1=O	–	–	–	–	–	–
CCNC(=O)C[C@@H]1CC[C@H]2[C@H](COc3ccc(NC(=O)c4cscn4)cc3C(=O)N2C)O1	–	–	–	–	–	–
COc1ccc(NC(=O)N(C)C[C@H]2Oc3ccc(NC(=O)Nc4ccc5c(c4)OCO5)cc3CC(=O)N([C@@H](C)CO)C[C@@H]2C)cc1	–	–	–	–	–	–
Cc1ccc(Oc2cccc3c2S(=O)(=O)N([C@H](C)c2ccccc2)C[C@@H](COCc2ccccc2)O3)cc1	–	·	–	–	–	–
COC(=O)c1cc(C(=O)N2CCN(c3ncccn3)CC2)cc([N+](=O)[O-])c1	–	·	–	–	–	–
CC(C)CC#Cc1ccc2c(c1)O[C@H](CN(C)Cc1ccccn1)[C@H](C)CN([C@H](C)CO)S2(=O)=O	–	–	–	–	–	·
N#Cc1ccc(-c2ccc([C@@H]3[C@@H]4CN(S(=O)(=O)c5ccc(-c6ccccc6)cc5)C[C@H]3N4)cc2)cc1	75	85	–	–	·	–
O=C(Nc1ccc(F)cc1)N1C[C@@H]2N[C@H](C1)C2c1ccc(/C=C/c2ccccc2)cc1 (some centres not stated)	105!	–	–	–	·	–
O=C(NCc1ccco1)c1ccc(Cn2c(=O)c3sccc3n(Cc3cccc(F)c3)c2=O)cc1	–	–	–	–	90	–
CCOC(=O)[C@@H]1[C@H]2COc3ccccc3[C@@H]2N2C(=O)N(c3cccc(F)c3)C(=O)[C@]12C	–	–	–	–	–	–
O=S(=O)(NC1CCN(Cc2ccc(OCCO)cc2)CC1)c1cc(C(F)(F)F)ccc1Cl	·	–	·	–	–	–
C[C@H](CO)N1C[C@H](C)[C@@H](CN(C)Cc2ccc(Oc3ccccc3)cc2)OCc2ccccc2-c2c(n(C)c3ccccc23)C1=O	89	·	–	–	·	–
